From PubChem BioAssay (NCATS)
Values without a mark were called inactive. Results filed as inconclusive are left out. The source made the active and inactive calls. Calls come from the whole dose curve; as a rule, active = well fitted curve in the direction sought with a large enough effect; inconclusive = small, poorly fitted or top-dose-only effect, or another doubt; inactive = no such curve, though single readings can be large; an effect the other way counts as inactive or inconclusive.

test: qHTS of Nrf2 Activators: LOPAC Validation (AID 624149); conditions: Nrf2/ARE reporter cell assay; series mostly up to 46.1 µM; activation: at the top concentration; note: 0% is about no effect
Procedure, shortened: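 AREc32_Fluc cells, 1000/well, OPTI-MEM + 5% FBS, o/n 37 deg C 5% CO2; compound pin-transfer, 24 hr 37 deg C; Steady-Glo 30 min RT, luminescence read.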

Row | SMILES | activation
1 | CC1=C(CC(=O)O)c2cc(F)ccc2/C1=C\c1ccc(S(C)(=O)=O)cc1 | 0.927%
2 | Nc1cc(=O)[nH]c(N)n1 | 1.05%
3 | OCCN1CCN(CCCN2c3ccccc3Sc3ccc(Cl)cc32)CC1 | 6.63%
4 | CNCCC(Oc1ccc(C(F)(F)F)cc1)c1ccccc1 (stereo unspecified) | 5.8%
5 | CN(C)CCCN1c2ccccc2Sc2ccc(Cl)cc21 | -1.11%
6 | C[C@]12CC[C@@H]3c4ccc(O)cc4CC[C@H]3[C@@H]1CCC2=O | -1.55%
7 | CSc1ccc2c(c1)N(CCC1CCCCN1C)c1ccccc1S2 (stereo unspecified) | 7.58%
8 | CC(C(O)c1ccc(O)cc1)N1CCC(Cc2ccccc2)CC1 (stereo unspecified) | 2.3%

test: HTS Assay for Allosteric Antagonists of the Human D2 Dopamine Receptor: Hit Validation in HTRF (AID 624455); conditions: Cells stably expressing D1 dopamine receptor, inhibition mode; series mostly up to 46.1 µM; activity, negative = inhibition: at the top concentration; note: % is set by controls: 0 for no effect and ±100 for the full control effect
Procedure, shortened: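 HTRF read-out; cells stably expressing D1 receptor; hits scored for inhibition of D1-mediated response. Primary screen: calcium flux, force-coupled inducible Hek293 Trex D2 line, antagonism vs EC80 dopamine.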

Row | SMILES | activity, negative = inhibition | outcome
9 | COC(=O)C1=C(C)NC(C)=C(C(=O)OC)C1c1ccccc1[N+](=O)[O-] | -0.212% | 
10 | CC[C@H]1CN2CCc3cc(OC)c(OC)cc3[C@@H]2C[C@@H]1C[C@H]1NCCc2cc(OC)c(OC)cc21 | 5.43% | 
11 | CC(C)(C)c1onc(OCP(=O)(O)O)c1CC(N)C(=O)O (stereo unspecified) |  | inactive
12 | CN(C)CC[C@@H](c1ccc(Cl)cc1)c1ccccn1 | 2.11% | 
13 | NC(=O)c1ncn([C@@H]2O[C@H](CO)[C@@H](O)[C@H]2O)n1 | -7.35% | 
14 | CN1CCN(C2Cc3ccccc3Sc3ccc(Cl)cc32)CC1 (stereo unspecified) | 7.11% | 
15 | CC(CN1c2ccccc2Sc2ccccc21)N(C)C (stereo unspecified) | 15.4% | 
16 | CC(=O)OCC(=O)[C@@]1(O)CC[C@H]2[C@@H]3CCC4=CC(=O)CC[C@]4(C)[C@H]3C(=O)C[C@@]21C | -9.31% | 
17 | CC1=C(/C=C/C(C)=C/C=C/C(C)=C/C(=O)O)C(C)(C)CCC1 | -3.75% | 
18 | COCCOC(=O)C1=C(C)NC(C)=C(C(=O)OC/C=C/c2ccccc2)C1c1cccc([N+](=O)[O-])c1 (stereo unspecified) | -4.69% | 
19 | CCCn1cnc2c1c(=O)n(CCCCC(C)=O)c(=O)n2C | -26.1% | 
20 | C#CCN(C)Cc1ccccc1 | -2.54% | 
21 | CC(C)C(=O)c1c(C(C)C)nn2ccccc12 | -6.8% | 
22 | CN(C)CCOC(C)(c1ccccc1)c1ccccn1 (stereo unspecified) | 0.708% | 
23 | NC(N)=NCCC[C@H](N)C(=O)O | -1.4% | 
24 | CC(C)(C(=O)O)c1ccc(C(O)CCCN2CCC(C(O)(c3ccccc3)c3ccccc3)CC2)cc1 (stereo unspecified) | 5.46% | 
25 | CC1=C(CC(=O)O)c2cc(F)ccc2/C1=C\c1ccc(S(C)(=O)=O)cc1 | 0.944% | 
26 | Nc1cc(=O)[nH]c(N)n1 | -2.56% | 
27 | OCCN1CCN(CCCN2c3ccccc3Sc3ccc(Cl)cc32)CC1 | 16.8% | 
28 | CNCCC(Oc1ccc(C(F)(F)F)cc1)c1ccccc1 (stereo unspecified) | 1.52% | 
29 | C[C@]12CC[C@@H]3c4ccc(O)cc4CC[C@H]3[C@@H]1CCC2=O | -4.51% | 
30 | CSc1ccc2c(c1)N(CCC1CCCCN1C)c1ccccc1S2 (stereo unspecified) | 6.71% | 
31 | CC(C(O)c1ccc(O)cc1)N1CCC(Cc2ccccc2)CC1 (stereo unspecified) | 13.1% | 
